# This is one part of a sample in which the strongest signals are shown more often than they occur.
# B1: MPA (Maclura pomifera), P18674 (protein)
# chain: GVTFDDGAYTGIREINFEYNSETAIGGLRVTYDLNGMPFVAEDHKSFITGFKPVKISLEFPSEYIVEVSGYVGKVEGYTVIRSLTFKTNKQTYGPYGVTNGTPFSLPIENGLIVGFKGSIGYWLDYFSIYLSL
# Tests used:
# Test in all cases: glycan array binding signal (z-score within array); higher = stronger binding
# Details in all cases: glycan notation: IUPAC condensed, linker removed
# Gal6P(b1-4)GlcNAc = molecular target: Gal6P(b1-4)GlcNAc
# Outline: (§1)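 Glycan array data were curated from 3228 arrays in the Consortium for Functional Glycomics database and kept only where the protein sequence was available. Glycan names were converted to IUPAC-condensed notation, and columns mapping to the same glycan were averaged. The binding signal is a within-array Z-score, averaged across arrays of the same protein sequence at different concentrations or buffers and across linkers. Negative Z-scores can be read as non-binding.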
# [1] = molecular target: GlcA3S(b1-3)Gal(b1-4)GlcNAc(b1-2)Man
# Outline: as §1
# [2] = molecular target: GlcNAc(a1-4)Gal(b1-4)GlcNAc(b1-3)Gal(b1-4)[Fuc(a1-3)]GlcNAc(b1-3)Gal(b1-4)[Fuc(a1-3)]GlcNAc
# Outline: as §1
# [3] = molecular target: GlcNAc(b1-3)Gal(b1-4)GlcNAc(b1-2)[GlcNAc(b1-3)Gal(b1-4)GlcNAc(b1-6)]Man(a1-6)[GlcNAc(b1-3)Gal(b1-4)GlcNAc(b1-2)Man(a1-3)]Man(b1-4)GlcNAc(b1-4)GlcNAc
# Outline: as §1
# [4] = molecular target: GlcNAc(b1-3)Gal(b1-4)GlcNAc(b1-3)Gal(b1-4)GlcNAc
# Outline: as §1
# [5] = molecular target: GlcNAc(b1-3)Gal(b1-4)GlcNAc(b1-3)Gal(b1-4)GlcNAc(b1-2)Man(a1-3)[GlcNAc(b1-3)Gal(b1-4)GlcNAc(b1-3)Gal(b1-4)GlcNAc(b1-2)Man(a1-6)]Man(b1-4)GlcNAc(b1-4)GlcNAc
# Outline: as §1
# [6] = molecular target: GlcNAc(b1-3)Gal(b1-4)GlcNAc(b1-3)Gal(b1-4)GlcNAc(b1-3)Gal(b1-4)GlcNAc(b1-2)Man(a1-3)[GlcNAc(b1-3)Gal(b1-4)GlcNAc(b1-3)Gal(b1-4)GlcNAc(b1-3)Gal(b1-4)GlcNAc(b1-2)Man(a1-6)]Man(b1-4)GlcNAc(b1-4)[Fuc(a1-6)]GlcNAc
# Outline: as §1
# [7] = molecular target: GlcNAc(b1-3)Gal(b1-4)GlcNAc(b1-3)Gal(b1-4)GlcNAc(b1-3)Gal(b1-4)GlcNAc(b1-2)[GlcNAc(b1-3)Gal(b1-4)GlcNAc(b1-3)Gal(b1-4)GlcNAc(b1-3)Gal(b1-4)GlcNAc(b1-6)]Man(a1-6)[GlcNAc(b1-3)Gal(b1-4)GlcNAc(b1-3)Gal(b1-4)GlcNAc(b1-3)Gal(b1-4)GlcNAc(b1-2)Man(a1-3)]Man(b1-4)GlcNAc(b1-4)[Fuc(a1-6)]GlcNAc
# Outline: as §1
# [8] = molecular target: GlcNAc(b1-3)Gal(b1-4)GlcNAc(b1-3)Gal(b1-4)GlcNAc(b1-3)Gal(b1-4)GlcNAc(b1-3)Gal(b1-4)GlcNAc(b1-2)[GlcNAc(b1-3)Gal(b1-4)GlcNAc(b1-3)Gal(b1-4)GlcNAc(b1-3)Gal(b1-4)GlcNAc(b1-3)Gal(b1-4)GlcNAc(b1-6)]Man(a1-6)[GlcNAc(b1-3)Gal(b1-4)GlcNAc(b1-3)Gal(b1-4)GlcNAc(b1-3)Gal(b1-4)GlcNAc(b1-3)Gal(b1-4)GlcNAc(b1-2)Man(a1-3)]Man(b1-4)GlcNAc(b1-4)[Fuc(a1-6)]GlcNAc
# Outline: as §1
# [9] = molecular target: GlcNAc(b1-3)Gal(b1-4)GlcNAc(b1-3)Gal(b1-4)GlcNAc(b1-3)GalNAc
# Outline: as §1
# [10] = molecular target: GlcNAc(b1-4)GlcNAc(b1-4)GlcNAc(b1-4)GlcNAc(b1-4)GlcNAc(b1-4)GlcNAc
# Outline: as §1
# [11] = molecular target: Man(a1-2)Man(a1-2)Man(a1-6)[Man(a1-3)]Man
# Outline: as §1
# [12] = molecular target: Man(a1-2)Man(a1-3)[Man(a1-2)Man(a1-6)]Man(a1-6)[Man(a1-2)Man(a1-2)Man(a1-3)]Man
# Outline: as §1
# [13] = molecular target: Neu5Ac(a2-3)Gal(b1-3)GalNAc(b1-4)[Neu5Ac(a2-3)]Gal(b1-4)Glc
# Outline: as §1
# [14] = molecular target: Neu5Ac(a2-3)Gal(b1-3)GalNAc(b1-4)[Neu5Ac(a2-8)Neu5Ac(a2-3)]Gal(b1-4)Glc
# Outline: as §1
# [15] = molecular target: Neu5Ac(a2-3)Gal(b1-3)GlcNAc(b1-2)Man
# Outline: as §1
# [16] = molecular target: Neu5Ac(a2-3)Gal(b1-3)[Neu5Ac(a2-6)]GalNAc
# Outline: as §1
# [17] = molecular target: Neu5Ac(a2-3)Gal(b1-4)GlcNAc(b1-2)[Neu5Ac(a2-3)Gal(b1-4)GlcNAc(b1-6)]Man(a1-6)[Neu5Ac(a2-3)Gal(b1-4)GlcNAc(b1-2)Man(a1-3)][GlcNAc(b1-4)]Man(b1-4)GlcNAc(b1-4)GlcNAc
# Outline: as §1
# [18] = molecular target: Neu5Ac(a2-3)Gal(b1-4)GlcNAc(b1-3)Gal(b1-4)GlcNAc(b1-3)Gal(b1-4)GlcNAc(b1-2)Man(a1-3)[Neu5Ac(a2-3)Gal(b1-4)GlcNAc(b1-3)Gal(b1-4)GlcNAc(b1-3)Gal(b1-4)GlcNAc(b1-2)Man(a1-6)]GalNAc
# Outline: as §1
# [19] = molecular target: Neu5Ac(a2-6)Gal(b1-4)GlcNAc(b1-3)Gal(b1-4)GlcNAc(b1-3)Gal(b1-4)GlcNAc(b1-2)Man(a1-3)[Neu5Ac(a2-6)Gal(b1-4)GlcNAc(b1-3)Gal(b1-4)GlcNAc(b1-3)Gal(b1-4)GlcNAc(b1-2)Man(a1-6)]GalNAc
# Outline: as §1
# [20] = molecular target: Neu5Ac(a2-6)GlcNAc(b1-4)GlcNAc
# Outline: as §1
# [21] = molecular target: Neu5Ac(a2-8)Neu5Ac(a2-3)[GalNAc(b1-4)]Gal(b1-4)Glc
# Outline: as §1
# [22] = molecular target: Neu5Ac(a2-8)Neu5Ac(a2-8)Neu5Ac(a2-3)[Gal(b1-3)GalNAc(b1-4)]Gal(b1-4)Glc
# Outline: as §1
# Neu5Gc(a2-3)Gal(b1-4)Glc = molecular target: Neu5Gc(a2-3)Gal(b1-4)Glc
# Outline: as §1
# [23] = molecular target: Neu5Gc(a2-8)Neu5Gc(a2-3)Gal(b1-4)GlcNAc(b1-3)Gal(b1-4)GlcNAc
# Outline: as §1
binder,measurement,setting,value
B1,glycan array binding signal (z-score),Gal6P(b1-4)GlcNAc,-0.561
same,glycan array binding signal (z-score),[1],-0.571
same,glycan array binding signal (z-score),[2],-0.148
same,glycan array binding signal (z-score),[3],5.1
same,glycan array binding signal (z-score),[4],-0.233
same,glycan array binding signal (z-score),[5],3.5
same,glycan array binding signal (z-score),[6],5.73
same,glycan array binding signal (z-score),[7],4.46
same,glycan array binding signal (z-score),[8],0.56
same,glycan array binding signal (z-score),[9],-0.343
same,glycan array binding signal (z-score),[10],-0.082
same,glycan array binding signal (z-score),[11],-0.161
same,glycan array binding signal (z-score),[12],-0.215
same,glycan array binding signal (z-score),[13],-0.301
same,glycan array binding signal (z-score),[14],-0.179
same,glycan array binding signal (z-score),[15],1.21
same,glycan array binding signal (z-score),[16],0.304
same,glycan array binding signal (z-score),[17],-0.334
same,glycan array binding signal (z-score),[18],3.56
same,glycan array binding signal (z-score),[19],6.71
same,glycan array binding signal (z-score),[20],-0.39
same,glycan array binding signal (z-score),[21],-0.273
same,glycan array binding signal (z-score),[22],-0.044
same,glycan array binding signal (z-score),Neu5Gc(a2-3)Gal(b1-4)Glc,-0.156
same,glycan array binding signal (z-score),[23],-0.219

# Reference: the supplement of paper PMC8728848
